# Bioassay records (PubChem BioAssay)
# This is a sample that favours compounds with a hit; in the whole collection about 1.1% have one here.
# HTR5A ag ctr: counter-screen for OPRM1-OPRD1 agonists: human HTR5A agonism | activation, % at 9.3 µM | HTR5A agonist assay, luminescence, cell-based | 0.61% of 340,000 active | AID 504692; in the data active = activation mostly above about 9.5%, no sharp cut-off; inactive = mostly below about 7.6%;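 note: 0% = cells with vehicle only and 100% = reference agonist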
# OPRM1-OPRD1 inv: inverse agonist of human OPRM1-OPRD1 heterodimerization; P35372+P41143; cell-based MOR-DOR heterodimer luminescence, inverse agonism; inhibition, % at 9.3 µM; 0.21% of 340,000 active; in the data active = inhibition above about 22%, passing the limit was not always enough;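 note: 0% = cells with DMSO and 100% = wells without cells with DMSO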
# HTR5A inv ctr: counter-screen for OPRM1-OPRD1 inverse agonists: human HTR5A inverse agonism; P47898; 0.083% of 340,000 active; HTR5A cell line, luminescence; inhibition, % at 9.3 µM; in the data active = inhibition mostly above about 23%, no sharp cut-off; inactive = mostly below about 18%;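 note: 0% = cells with DMSO and 100% = no-cell wells with DMSO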
# OPRM1-OPRD1 ag: agonists of human mu-delta opioid receptor heterodimerization | AID 504326 | activation, % at 9.3 µM | 0.3% of 340,000 active | cells, OPRM1-OPRD1 heterodimerization, luminescence;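 note: 0% = vehicle-treated cells and 100% = reference agonist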
# OPRM1-D1 ag cf: confirmation of human OPRM1-OPRD1 heterodimerization agonists. 45% of 830 active. cells, MOR-DOR heterodimerization, luminescence complementation. AID 504904. shares compounds with OPRM1-OPRD1 ag. activation, % at 9.3 µM;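 note: 0% = vehicle-treated cells and 100% = reference agonist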
# HTR5A ag ctr2: counter-screen for OPRM1-OPRD1 agonists: human HTR5A agonism; shares compounds with OPRM1-OPRD1 ag; HTR5A agonist counterscreen, cell luminescence; activation, % at 9.3 µM; 8% of 830 active; AID 504905; in the data active = activation above about 17%;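 note: 0% = vehicle-treated cells and 100% = reference agonist response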
# * hit, by the source's call; i = inactive; / = not tested or not shown; + = active, no number. Cut-off read from the data, not from the text of the source, unless noted: active = activation above about 18%; inactive = the rest.
SMILES,HTR5A ag ctr,OPRM1-OPRD1 inv,HTR5A inv ctr,OPRM1-OPRD1 ag,OPRM1-D1 ag cf,HTR5A ag ctr2
COc1ccc(NC(=O)CN(C)C(=O)/C=C/c2ccc(S(=O)(=O)N3CCCCCC3)cc2)cc1,2,8,-6,-1,/,/
Cc1ccc(CC(=O)NCC(c2ccco2)N(C)C)cc1C (centres undefined),-6,-387,15,69*,56*,1
CCN(CC)S(=O)(=O)c1ccc(C(=O)Nc2cccc(C)c2)cc1,2,-6,0,1,/,/
O=[N+]([O-])c1ccc(N2CCN(CCO)CC2)cc1Sc1ccccn1,-2,4,21,0,/,/
Cc1ccccc1CN1CCN(C(=O)c2ccc(F)cc2)CC1,4,3,-15,-1,/,/
O=C1C(=O)c2ccc(-c3ccccc3)cc2-c2ccccc21,5,-118,-22,26*,0,3
COc1cc2c(cc1OC)C(c1ccc(-c3cc(Cl)ccc3Cl)o1)=NCC2,-2,-7,-21,1,/,/
O=C1C=C(NCCc2cc(Br)c(O)c(Br)c2)C(=O)c2ncccc21,6,-157,-25,36*,10,4
CN(C)C1(CNC(=O)CC(NC(=O)c2ccccc2Cl)c2ccccc2)CCCCC1 (centres undefined),4,-116,-12,22*,5,2
CC1(C)Cc2cccc(OCC(=O)OCC(=O)Nc3ccccc3)c2O1,6,6,-17,-1,/,/
Cc1ccc(NC(=O)CNC(=O)c2sc3ccccc3c2Cl)nc1,2,-135,-4,26*,0,-1
Cc1cc(C)n(-c2nc(Nc3ccccc3)nc(-n3nc(C)cc3C)n2)n1,-1,23,6,-5,/,/
NC(=O)C1CCN(C(=O)C2CCC(=O)N(CC3CCCCC3)C2)CC1 (centres undefined),4,10,7,-2,/,/
O=C(CCCc1ccncc1)c1ccccc1,1,15,-4,-3,/,/
O=C(NNC(=O)c1ccccc1C(=O)O)c1ccc(O)cc1,1,14,-15,-3,/,/
CN(C)C(CNC(=O)c1cccc(S(=O)(=O)N(C)C)c1)c1ccccc1 (centres undefined),4,-178,-15,33*,2,26*
Cc1cccc2c1N(CCCOc1ccccc1)C(=O)C2=O,-3,26,-23,-5,/,/
CC(c1ccccc1)C1CC(=O)N(c2ccc([N+](=O)[O-])cc2)C1=O (centres undefined),-3,12,10,-2,/,/
Cc1oc2c(C)c(O)ccc2c(=O)c1-c1cnn(-c2ccccc2)c1,11,-80,-31,18*,17,-1
CC(OC(=O)c1n[nH]c2ccccc12)C(=O)Nc1ccccc1[N+](=O)[O-] (centres undefined),-1,-124,-19,32*,15,4
Cc1cc(O)cc2c1C1CCC3(C)C(=O)CCC3C1C=C2 (centres undefined),-4,-2,17,0,/,/
COc1ccc(C2Nc3ccccc3C(=O)N2Cc2ccco2)cc1COc1ccc([N+](=O)[O-])cc1 (centres undefined),1,-110,-2,22*,13,-1
COc1ccccc1NS(=O)(=O)c1ccc(C)c(NC(=O)c2c(C)noc2C)c1,1,11,7,-3,/,/
CCCCCCCCCCOC(=O)Cn1c(COc2ccc(Cl)cc2)[n+](C)c2ccccc21,6,-94,-23,18*,24*,0
CCCn1c(NC(=O)CCS(=O)(=O)c2ccc(C)cc2)nc2ccccc21,-3,10,8,-2,/,/
SMILES,HTR5A ag ctr,OPRM1-OPRD1 inv,HTR5A inv ctr,OPRM1-OPRD1 ag,OPRM1-D1 ag cf,HTR5A ag ctr2
CCc1ccc(Nc2n[n+](-c3ccccc3)c(-c3c(Cl)cccc3Cl)s2)cc1,12,-153,-5,27*,73*,10
COc1ccccc1C1(O)C(=O)Nc2ccc(C)cc21 (centres undefined),-1,-4,4,1,/,/
Cc1cccc(NC(=S)NC(=O)CCc2ccccc2)c1,0,-98,0,18*,352*,-1
CC1=C/C(=N\OS(=O)(=O)c2ccccc2)C(C)=CC1=O,11*,-417,13,78*,47*,7
COc1ccc(C2Nc3ccccc3C(=O)N2Cc2ccccc2)cc1CSc1ccccn1 (centres undefined),0,-188,-2,35*,1,4
COc1ccc([N+](=O)[O-])cc1NC(=O)CCNC(=O)Cn1ccc2ccccc2c1=O,4,-8,-19,2,/,/
O=C(c1ccc(Cn2cc([N+](=O)[O-])cn2)o1)N1CCCCCC1,6,18,-2,-3,/,/
COc1cccc(C(=O)Nc2ccc3c(c2)C(=O)c2ccccc2C3=O)c1,-1,-261,-14,38*,53*,11
CN(C)/C=C1\C(=O)N(C)N=C1C(F)(F)F,-2,-5,-11,1,/,/
CCOc1ccc(N(Cc2cc3cc(C)ccc3[nH]c2=O)S(=O)(=O)c2ccccc2)cc1,4,18,15,-3,/,/
CN(C)CCCN(C(=O)c1ccc(S(=O)(=O)N2CCc3ccccc3C2)cc1)c1nc2ccc(F)cc2s1,8,i,-29,655*,+,16
Cc1cc(/C=C2/C(=O)NN(c3ccccc3)C2=O)c(C)n1-c1ccc(O)cc1,-3,-314,9,61*,50*,-5
COc1cc2c(cc1OC)CN(C(=O)Nc1ccccc1Cl)CC2,-1,10,-2,-2,/,/
N#Cc1c(NC(=O)C2CC(c3c(F)cccc3Cl)=NO2)sc2c1CCC2 (centres undefined),5,-1,-12,0,/,/
CCOC(=O)C1(CC2CCCCO2)CCN(Cc2ccccc2-c2ccco2)CC1 (centres undefined),3,i,3,379*,10,4
COc1ccc(-c2csc(N(CCCN(C)C)C(=O)c3cccs3)n2)cc1,4,-131,-11,26*,43*,-1
CC(=O)Nc1ccc(CN2CCCC(CO)(Cc3ccccc3C)C2)cc1 (centres undefined),0,-225,-1,49*,13,-1
COc1ccc(OC)c2sc(N(CCN(C)C)C(=O)/C=C/c3cccs3)nc12,8,-29,-28,6,/,/
CSc1ccc(C(=O)NCC(c2ccco2)N(C)C)cc1[N+](=O)[O-] (centres undefined),6,i,-17,251*,242*,1
O=C(Cn1c(-c2ccccc2)c[n+]2ccsc12)c1ccc([N+](=O)[O-])cc1,-1,i,4,81*,1,40*
O=C(O)/C=C/C(=O)N1CCN(c2ccccc2F)CC1,-2,15,16,-3,/,/
CCCCCCC[C@@H](C/C=C/CCC(=O)N(C)C/C(=C/Cl)C/C(=C\C(=O)N1C[C@H](O)CC1=O)OC)OC,4,0,-13,0,/,/
O=C1C(O)=CC(=C(c2ccccc2)c2ccccc2)c2ccccc21,-4,-100,16,20*,-1,-16
